PKA-R2B activ: activates the human PKA-R2B holoenzyme complex. P22694+P31323. PKA-R2B holoenzyme dissociation, Cy5-IP20 fluorescence polarization; R2B truncated from residue 108, S112A mutant; 0% DMSO only, 100% 113 µM cGMP. activation, % at 11.4 µM. actives 0.079% (n = 340,000);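 active = activation above a cutoff set at the mean over all compounds plus 3 SD, cut at about 18% in these data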;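 also: higher means more holoenzyme dissociation and a rise in polarization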
Target sequence (P31323 whole entry, looked up, other chains not shown, the tested form may be a part): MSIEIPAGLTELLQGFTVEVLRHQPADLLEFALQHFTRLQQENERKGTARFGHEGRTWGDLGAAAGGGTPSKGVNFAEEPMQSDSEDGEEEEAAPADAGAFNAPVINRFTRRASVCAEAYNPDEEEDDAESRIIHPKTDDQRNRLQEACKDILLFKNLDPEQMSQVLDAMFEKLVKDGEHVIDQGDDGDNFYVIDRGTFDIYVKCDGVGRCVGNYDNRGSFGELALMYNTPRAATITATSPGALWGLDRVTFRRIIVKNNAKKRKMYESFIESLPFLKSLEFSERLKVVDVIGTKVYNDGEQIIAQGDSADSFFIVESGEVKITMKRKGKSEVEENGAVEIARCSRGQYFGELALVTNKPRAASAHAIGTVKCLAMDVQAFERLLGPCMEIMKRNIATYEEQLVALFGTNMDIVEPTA
PKA-R1A act: PKA-R1A complex activation; AID 504707; P00514+P68181; PKA-R1A dissociation, Cy5-IP20 fluorescence polarization; scaled: DMSO 0%, 113 µM cGMP 100%; actives 0.083% (n = 340,000); activation, % at 11.4 µM;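 active = percent activation above the mean of all tested compounds plus 3 SD, cut at about 19% in these data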;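 also: higher means more PKAc released from R1A so a rise in polarization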
SUMO Mot1 rescue: inhibitors of SUMOylation pathway: yeast Mot1-301 growth rescue | S. cerevisiae Mot1-301 growth rescue, ATP luminescence, 38.5C; percent above DMSO median, 100 means doubled | growth rescue, % at 18.8 µM | AID 2716 | actives 1% (n = 320,000);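 active = every valid replicate shows activation above 250% relative to neutral control wells; inactive = the rest, any valid replicate at or below 250%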;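 also: OY570 slx delta 5 strain wells were the positive control but not used for scaling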
bovine MsrA act: bovine methionine sulfoxide reductase A activation | activation, % at 10.6 µM | AID 602163 | actives 0.3% (n = 360,000) | purified bovine MsrA, absorbance read-out; in the data active = activation above about 7.5%;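 also: 0% = vehicle and 100% = reference activator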
MsrA inh: inhibits bovine methionine sulfoxide reductase A. purified bovine MsrA, absorbance read-out. inhibition, % at 15.5 µM. AID 651718. actives 0.75% (n = 360,000);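 also: 0% = vehicle wells with enzyme and 100% = reference inhibitor wells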
MsrA conf: bovine MsrA inhibition, confirmed. AID 651822. purified bovine MsrA, absorbance read-out. inhibition, % at 15.5 µM. shares compounds with MsrA inh. actives 41% (n = 2,300);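 also: coupled to thioredoxin reductase with NADPH and selenocystamine and DMSO as substrate; 0% = vehicle only and 100% = full effect of reference inhibitor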
The depositor's hits bear a star; . = not tested or not shown. Hits are enriched below; roughly 2% of the tested compounds scored in any of these assays. Rule as the data show it, unless noted: active = inhibition above about 4.5%; inactive = the rest.

SMILES	PKA-R2B activ	PKA-R1A act	SUMO Mot1 rescue	bovine MsrA act	MsrA inh	MsrA conf
O=[N+]([O-])c1ccc(N2CCN(S(=O)(=O)c3ccccc3)CC2)cc1NCc1cccnc1	15	-6	19	-7	9.1*	2
Nc1cc(=O)n(Cc2ccccc2)c(N)c1C(=O)NCc1ccccc1	.	.	.	.	-1	.
CCN(CC)S(=O)(=O)c1ccc(N/N=C/c2ccccc2OCC(=O)O)c([N+](=O)[O-])c1	-9	-6	-23	-10	5.6*	2
O=C1OC(c2cccs2)=N/C1=C/c1ccc(-c2cccc(C(=O)O)c2)o1	-14	-8	.	-5	4	.
C/C(=N\NC(=O)c1ccc(N/N=C(\C)c2ccncc2)cc1)c1ccncc1	1	-11	-10	0	5.8*	6.2*
Cc1ccc(NC(=O)CN2C(=O)N/C(=C/c3ccccc3OCc3cccc(C(=O)O)c3)C2=O)cc1	-5	13	-6	-4	4.7*	3
O=C1NC(=O)C(c2ccccc2)(c2ccc(O)cc2)N1 (stereo not given)	-9	-15	17	-2	0	.
CN(C)c1ccc(/C=N/NC(=O)c2cc(=O)[nH]c3ccccc23)cc1	4	0	-6	-2	7.1*	5
O=C(O)CC/C(=N\Nc1ccc(S(=O)(=O)N2CCOCC2)cc1[N+](=O)[O-])c1cccs1	-17	-2	15	-12	4.9*	4.7*
COc1ccc(NC(=O)c2ccco2)cn1	-12	-5	-1	0	-1	.
O=[N+]([O-])c1cc(/C=N/n2cnnc2)ccc1N1CCCC1	3	-11	-8	-7	7.7*	5.1*
CN(C)c1ccc(/C=N/NC(=O)C(=O)N2CCCCCC2)cc1	-2	-5	-15	-4	4.7*	5.9*
COc1cc(/C=C2/C(=O)NN(c3ccc(Cl)cc3)C2=O)cc(Br)c1O	2	-17	53	-5	1	.
COc1cc2c(cc1OC)CN(c1ccc([N+](=O)[O-])cc1Cl)CC2	1	8	32	-1	4.8*	1
COC(=O)CSC1=C(C#N)C(=O)NC2(CCCCC2)S1	5	-2	8	-17	5.7*	4
Nc1ccc(-c2nc3ncccc3o2)cc1	2	2	-5	-6	6.9*	4.6*
O=C(c1ccc2c(c1)C(=O)NC2=O)c1ccc2c(c1)C(=O)NC2=O	.	.	.	.	1	.
COc1cc(C)nc(N(Cc2ccccc2)S(=O)(=O)c2ccccc2)n1	-10	-12	399	-13	5.6*	1
c1ccc(-c2ccc3c(c2)c2c4n3CCN=C4CCC2)cc1	-5	0	129	-1	1	.
O=C(Nc1ccc2nc(-c3cccs3)[nH]c2c1)c1cccs1	10	3	7	-2	2	.
COc1ccc(Nc2cc3n(c(=O)n2)CCc2cc(OC)c(OC)cc2-3)c(C)c1	8	-8	14	-5	4.9*	3
Cn1cnc([N+](=O)[O-])c1S(=O)(=O)Oc1cccc2ccccc12	1	0	.	-10	14*	7.1*
COC(=O)[C@]12C[C@H](CC(=O)N3CCCC3)C(=O)N(Cc3ccc4c(c3)OCO4)C1=C[C@H](C(C)(C)C)O[C@@H]2C	.	.	.	.	1	.
CCc1nc2c(OCCC3CCCCC3)cccn2c1N(C)C(=O)c1ccc(C)cc1	.	.	.	2	0	.
Nc1nc2ccccc2n1/N=C/c1ccc2c(c1)OCO2	.	.	-21	-8	19*	14*
SMILES	PKA-R2B activ	PKA-R1A act	SUMO Mot1 rescue	bovine MsrA act	MsrA inh	MsrA conf
CN(C)c1ccc(/C=N/NC(=O)c2ccccn2)cc1	1	2	-11	-5	4	.
COc1cc(/C=N/NC(=S)N/N=C/c2cc(OC)c(OC)c(OC)c2)cc(OC)c1OC	-9	0	-3	-1	1	.
NC(=O)C1CCCN(C(=S)NCc2ccc3c(c2)OCO3)C1 (stereo not given)	-12	-5	4	-5	0	.
CCOc1ccc2[nH]c(C(=O)N/N=C/c3ccc(OC)cc3)cc2c1	-4	-6	0	-6	4	.
O=C(NCCc1ccccc1)c1ccc(=O)oc1	-7	-5	.	-15	8.2*	8.0*
CCc1cc(C(=O)O)c(NC(=O)/C=C/c2ccc(OC)c(OC)c2)s1	-7	-4	1	-6	5.6*	4.9*

Compound activity from PubChem BioAssay.
